Screens: PubChem, several laboratories
MCL1 BIM primary = MCL1-BIM-BH3 interaction inhibition (human) | inhibition, % at 10.9 µM | GST-MCL1 / FITC-Bim-BH3 fluorescence polarization | Q07820 | AID 2057 | hit rate 0.68% among 320,000;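 active = inhibition above the mean inhibition of all tested compounds plus 3 SD, set per campaign, cut at about 40% in these data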;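 note: 0% = DMSO wells and 100% = unlabeled Bim-BH3 peptide control; higher means more loss of mP so more displacement of Bim peptide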
Target sequence (Q07820 whole entry, looked up): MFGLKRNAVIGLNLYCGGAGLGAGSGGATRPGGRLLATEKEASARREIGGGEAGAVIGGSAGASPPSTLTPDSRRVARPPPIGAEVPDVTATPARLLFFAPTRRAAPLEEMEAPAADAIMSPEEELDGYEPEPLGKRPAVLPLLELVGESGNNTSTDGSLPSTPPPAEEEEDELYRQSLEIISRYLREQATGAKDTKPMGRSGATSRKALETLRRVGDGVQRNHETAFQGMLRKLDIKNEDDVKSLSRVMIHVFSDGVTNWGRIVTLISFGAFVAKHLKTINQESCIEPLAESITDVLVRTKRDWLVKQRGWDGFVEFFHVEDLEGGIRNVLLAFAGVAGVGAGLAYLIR
GLD-1 RNA inh = GLD-1-TGE RNA interaction inhibition (C. elegans) | purified GLD-1 + fluorescein TGE RNA, fluorescence polarization | inhibition, % at 5.96 µM | hit rate 0.44% among 320,000 | AID 2280;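 active = percent inhibition above a per-plate cutoff, the plate mean of test compounds plus 3 SD, cut at about 30% in these data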;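 note: 0% = DMSO wells with GLD-1 and probe and 100% = wells lacking GLD-1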
BCLXL inh = blocks human Bcl-xL binding to Bim BH3 peptide. hit rate 0.7% among 320,000. Q07817. inhibition, % at 10.9 µM. GST-Bcl-xL / FITC-Bim BH3 peptide fluorescence polarization;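 active = inhibition above the mean of all tested compounds plus 3 SD, cutoff set per campaign, cut at about 30% in these data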;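 note: 0% = DMSO wells and 100% = unlabeled Bim-BH3 peptide competitor; inhibitors lower millipolarization by displacing the labeled peptide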
Target sequence (Q07817 whole entry, looked up): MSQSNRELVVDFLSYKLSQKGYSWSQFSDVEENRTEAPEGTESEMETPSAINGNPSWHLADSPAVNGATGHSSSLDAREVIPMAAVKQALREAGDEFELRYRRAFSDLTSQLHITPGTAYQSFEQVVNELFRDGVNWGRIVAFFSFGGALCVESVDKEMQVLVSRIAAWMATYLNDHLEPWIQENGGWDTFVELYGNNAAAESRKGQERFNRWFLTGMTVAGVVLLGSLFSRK
Mcl1 Noxa PPI = Mcl-1/Noxa interaction inhibition. Q07820. TR-FRET Mcl-1/Noxa peptide binding, 2 h. inhibition, % at 21.7 µM. hit rate 1.5% among 220,000. AID 1022;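 active = compounds that cut the protein-peptide binding signal by more than 50% relative to plate controls in a single-dose test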;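 note: His-tagged Mcl-1 with rhodamine Noxa BH3 peptide and terbium anti-His antibody; 0% = Mcl-1 plus Noxa peptide wells and 100% = peptide-only wells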
Mcl-1 Bim block = inhibitors of Bim-Mcl-1 interaction, human; AID 1009; hit rate 0.1% among 190,000; Bead-based flow cytometry, Bim peptide-Mcl-1 binding; inhibition, % at 10 µM; in the data active = inhibition above about 40%;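 note: 0% = no compound tracer wells and 100% = peptide blocker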
Mcl1 Bid PPI = disrupts binding of human Mcl-1 to Bid peptide. Q07820. TR-FRET Mcl-1/Bid-Dy647 peptide binding, 1536-well. inhibition, % at 21.7 µM. hit rate 0.97% among 220,000;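 active = compounds that cut the binding signal by more than half at the single screening dose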;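 note: His-tagged Mcl-1 with europium anti-His antibody binding Bid BH3 peptide; 0% = Mcl-1 plus peptide wells and 100% = peptide-only wells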
Bcl-xL conf = Bcl-xL (human) inhibition, MCL1 counter-screen confirmation; shares compounds with MCL1 BIM primary; GST-Bcl-xL / FITC-Bim BH3 peptide FP binding; inhibition, % at 10.9 µM; hit rate 54% among 1,700;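 active = inhibition above a cutoff equal to the mean inhibition of all tested compounds plus 3 SD, cut at about 30% in these data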;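 note: 0% = DMSO wells and 100% = unlabeled Bim BH3 control peptide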
MCL1 inh confirm = MCL1-BIM-BH3 interaction inhibition, confirmation. shares compounds with MCL1 BIM primary. GST-MCL1 / FITC-Bim-BH3 fluorescence polarization. inhibition, % at 10.9 µM. hit rate 61% among 1,700. AID 2168;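 active = inhibition above the average of all tested compounds plus 3 SD, cut at about 40% in these data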;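 note: 0% = DMSO wells and 100% = unlabeled Bim-BH3 control peptide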
* hit, by the source's call. A selection: hits, their analogues and other compounds. The true share with any hit is near 2.3%.

Screening Nc1ccc(N)c(C(=O)O)c1 returned MCL1 BIM primary 101.0*, GLD-1 RNA inh 21.1, BCLXL inh 57.8*, Mcl1 Noxa PPI 92.4*, Mcl1 Bid PPI 97.6*, Bcl-xL conf 72.0* and MCL1 inh confirm 111.8*.
Screening COC(=O)C(N)Cc1ccc(O)cc1 (stereo not given) returned MCL1 BIM primary 0.1, GLD-1 RNA inh -0.9, BCLXL inh -0.7, Mcl1 Noxa PPI 6.4, Mcl-1 Bim block 2.0 and Mcl1 Bid PPI -37.0.
Screening O=C(Nc1ccccc1N1CCOCC1)c1cccnc1Cl returned MCL1 BIM primary -4.5, GLD-1 RNA inh 2.3, BCLXL inh 3.3, Mcl1 Noxa PPI 4.1, Mcl-1 Bim block 0.0 and Mcl1 Bid PPI -38.9.
`CCCc1cc(=O)[nH]c(SCC)n1` gave MCL1 BIM primary 3.2, GLD-1 RNA inh -2.1, BCLXL inh 3.3, Mcl1 Noxa PPI -22.2, Mcl-1 Bim block -1.0 and Mcl1 Bid PPI -33.1.
Cc1ccc(SCCNC(=O)/C=C/c2ccc(Cl)cc2)cc1 was read as MCL1 BIM primary 53.9*, GLD-1 RNA inh -0.5, BCLXL inh 7.2, Mcl1 Noxa PPI 0.1, Mcl-1 Bim block -1.0, Mcl1 Bid PPI -31.0, Bcl-xL conf 24.3 and MCL1 inh confirm 34.3.
Screening COc1cccc(/C=C2\SC(=O)NC2=O)c1OCc1ccc(C(=O)O)cc1 returned MCL1 BIM primary 6.5, GLD-1 RNA inh -2.8, BCLXL inh 4.8, Mcl1 Noxa PPI 6.9, Mcl-1 Bim block 0.0 and Mcl1 Bid PPI -60.3.
`O=C1COc2ccc(C(=O)COC(=O)/C=C/c3ccc(Br)o3)cc2N1` gave MCL1 BIM primary 72.9*, GLD-1 RNA inh -6.0, BCLXL inh 14.0, Bcl-xL conf 4.2 and MCL1 inh confirm 50.7*.
For COc1cc(/C=N/NC(=O)CN(Cc2ccccc2)S(=O)(=O)c2ccc3c(c2)OCCO3)ccc1O the results were MCL1 BIM primary 2.2, GLD-1 RNA inh -1.4, BCLXL inh 4.9, Mcl1 Noxa PPI 26.7, Mcl-1 Bim block 2.0 and Mcl1 Bid PPI -19.7.
`O=C(CSc1nc2ccccc2s1)NNC(=S)Nc1ccc(Cl)cc1` gave MCL1 BIM primary 43.0*, GLD-1 RNA inh -0.7, BCLXL inh 6.7, Mcl1 Noxa PPI -15.2, Mcl-1 Bim block 4.0, Mcl1 Bid PPI -114.4, Bcl-xL conf 14.2 and MCL1 inh confirm 12.8.
Screening C=CCn1c(SCC(=O)N2CCc3ccccc3C2)nnc1-c1ccncc1 returned MCL1 BIM primary -21.0, GLD-1 RNA inh 0.5, BCLXL inh -7.8, Mcl1 Noxa PPI 10.4, Mcl-1 Bim block -2.0 and Mcl1 Bid PPI -10.3.
For COc1ccc(C2OC34CCCCC3C(C#N)(C#N)C2(C#N)C(=N)O4)cc1 (stereo not given) the results were MCL1 BIM primary 155.2*, GLD-1 RNA inh 101.1*, BCLXL inh 135.1*, Mcl1 Noxa PPI -1.7, Mcl-1 Bim block -6.0, Mcl1 Bid PPI -51.5, Bcl-xL conf 104.8* and MCL1 inh confirm 134.9*.
Screening COc1ccc(OCCC(=O)OCC(=O)NCc2ccco2)cc1 returned MCL1 BIM primary 17.3, GLD-1 RNA inh 8.4, BCLXL inh 9.0, Mcl1 Noxa PPI 46.1, Mcl-1 Bim block -1.0 and Mcl1 Bid PPI -73.9.
`COc1ccc(NS(=O)(=O)c2cccc(C(=O)Nc3cccc(C(=O)O)c3)c2)cc1` gave MCL1 BIM primary 68.2*, GLD-1 RNA inh 6.4, BCLXL inh 4.4, Bcl-xL conf -0.7 and MCL1 inh confirm -1.6.
Screening Cc1ccc(NC(=O)CN2CCc3cc4c(cc3C2C)OCCCO4)cc1C (stereo not given) returned MCL1 BIM primary 6.7, GLD-1 RNA inh 0.3 and BCLXL inh 0.4.
`Cc1nn(CC(=O)N2CCOCC2)c(=O)c2nn(-c3ccccc3)c(C)c12` gave MCL1 BIM primary 0.4, GLD-1 RNA inh 1.8 and BCLXL inh 4.2.
Screening CCOc1cc(/C=N/NC(N)=O)ccc1OCC(=O)Nc1ccc(C)c(C)c1 returned MCL1 BIM primary 1.6, GLD-1 RNA inh -4.7, BCLXL inh 3.3, Mcl1 Noxa PPI 16.6, Mcl-1 Bim block 3.0 and Mcl1 Bid PPI -2.6.
Cc1cc(NC(=O)CSc2nnc(-c3cccc(F)c3)n2N)no1 was read as MCL1 BIM primary -0.3, GLD-1 RNA inh 4.1 and BCLXL inh -2.3.
For OCC(Cc1ccccc1)Nc1c2ccccc2nc2ccccc12 (stereo not given) the results were MCL1 BIM primary 40.1*, GLD-1 RNA inh 15.7, BCLXL inh 27.8, Mcl1 Noxa PPI 22.9, Mcl-1 Bim block -3.0, Mcl1 Bid PPI -24.7, Bcl-xL conf 21.6 and MCL1 inh confirm 24.3.
For N#CC12COC3(CCCCC3C1(C#N)C#N)OC2=N (stereo not given) the results were MCL1 BIM primary 71.9*, GLD-1 RNA inh 73.8*, BCLXL inh 63.3*, Mcl1 Noxa PPI 10.2, Mcl1 Bid PPI -137.5, Bcl-xL conf 20.7 and MCL1 inh confirm 12.1.
Screening O=C(Nc1ccc(F)cc1F)c1noc2c1CCC2 returned MCL1 BIM primary 46.5*, GLD-1 RNA inh 4.5, BCLXL inh 11.9, Mcl1 Noxa PPI 18.6, Mcl-1 Bim block -1.0, Mcl1 Bid PPI -24.2, Bcl-xL conf 18.6 and MCL1 inh confirm 66.0*.
CCOC(=O)C1=C(O)/C(=C/c2ccc(OCC(=O)O)c(OC)c2)SC1=Nc1ccc(OCC)cc1 was read as MCL1 BIM primary 9.8, GLD-1 RNA inh 3.5, BCLXL inh 6.2, Mcl1 Noxa PPI 23.6, Mcl-1 Bim block -5.0 and Mcl1 Bid PPI -14.1.
`COc1ccc(NC(=O)c2cc(-c3ccco3)nc3ccccc23)cc1S(=O)(=O)N1CCOCC1` gave MCL1 BIM primary 42.5*, GLD-1 RNA inh 3.3, BCLXL inh 8.9, Mcl1 Noxa PPI 101.1*, Mcl1 Bid PPI -25.1, Bcl-xL conf 38.2* and MCL1 inh confirm 37.5.
CCN(CC)c1ccc2cc(NC(=O)CCC(=O)O)c(=O)oc2c1 was read as MCL1 BIM primary 113.3*, GLD-1 RNA inh 75.3*, BCLXL inh 103.3*, Mcl1 Noxa PPI 1.2, Mcl-1 Bim block 0.0, Mcl1 Bid PPI -28.3, Bcl-xL conf 106.2* and MCL1 inh confirm 118.3*.
COc1cccc(OCc2cc(C(=O)N(C)Cc3nccn3C)no2)c1 was read as MCL1 BIM primary 8.6, GLD-1 RNA inh 2.6 and BCLXL inh 5.5.
`CN1CCN(Cc2oc(CO)cc(=O)c2O)CC1` gave MCL1 BIM primary 11.1, GLD-1 RNA inh 2.2, BCLXL inh 7.4, Mcl1 Noxa PPI -18.6, Mcl-1 Bim block -2.0 and Mcl1 Bid PPI -101.9.
Cn1c(SCC(=O)Nc2nncs2)nnc1C1CC1 was read as MCL1 BIM primary 46.1*, GLD-1 RNA inh 8.9, BCLXL inh 14.5, Bcl-xL conf 11.2 and MCL1 inh confirm 28.8.
